Results taken from PubChem BioAssay (Tox21).
Inconclusive results are not listed. The source made the active and inactive calls. Unless noted, calls come from the whole dose curve; as a rule, active = well fitted curve in the direction sought with a large enough effect in the repeat runs; inconclusive = weak or mixed curves; inactive = no such curve, though single readings can be large; an effect the other way counts as inactive or inconclusive.

What was measured:
[1] = qHTS assay to identify small molecule agonists of the peroxisome proliferator-activated receptor delta (PPARd) signaling pathway - cell viability counter screen (AID 743211); note: nearly all actives have a fitted effect of over 55% in size
Procedure, shortened: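 PPARd-bla HEK293H cells (3000/well) were pre-incubated 5 h at 37 C, then exposed to compound for 17 h at 37 C. After 2 h with LiveBLAzer substrate, CellTiter-Glo was added to the same wells; luminescence read after 30 min at room temperature.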

[2] = biological target: Peroxisome proliferator-activated receptor delta (Homo sapiens) (UniProt Q03181); assay: qHTS assay to identify small molecule agonists of the peroxisome proliferator-activated receptor delta (PPARd) signaling pathway (AID 743212; calls by dose curve)
Chain of Peroxisome proliferator-activated receptor delta (Homo sapiens) (Q03181 whole entry, looked up): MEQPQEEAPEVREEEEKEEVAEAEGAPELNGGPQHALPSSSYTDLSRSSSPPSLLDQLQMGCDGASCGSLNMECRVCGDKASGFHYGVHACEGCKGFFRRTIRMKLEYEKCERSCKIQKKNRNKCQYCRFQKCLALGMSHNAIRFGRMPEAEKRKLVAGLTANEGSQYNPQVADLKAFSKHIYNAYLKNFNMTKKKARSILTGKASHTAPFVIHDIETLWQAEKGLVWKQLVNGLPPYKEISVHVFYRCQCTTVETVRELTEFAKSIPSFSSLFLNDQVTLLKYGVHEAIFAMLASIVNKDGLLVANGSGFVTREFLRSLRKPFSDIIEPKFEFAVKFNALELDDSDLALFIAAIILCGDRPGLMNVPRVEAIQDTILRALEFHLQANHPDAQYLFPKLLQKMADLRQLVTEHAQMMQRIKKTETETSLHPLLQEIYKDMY
Procedure, shortened: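 Quantitative high-throughput agonist screen in a HEK293H beta-lactamase reporter line under UAS control. Compounds in DMSO, at 37 C. Fluorescence read after 2 h with FRET substrate at room temperature.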

[3] = qHTS assay to identify small molecule antagonists of the peroxisome proliferator-activated receptor delta (PPARd) signaling pathway - cell viability counter screen (AID 743213); note: nearly all actives have a fitted effect of over 50% in size
Procedure, shortened: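 PPARd-bla HEK293H cells were treated with compounds plus agonist L165041 (300 nM final) for 17 h at 37 C. Viability was then read in the same wells by CellTiter-Glo luminescence after 30 min at room temperature.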

[4] = biological target: Peroxisome proliferator-activated receptor delta (Homo sapiens) (UniProt Q03181); assay: qHTS assay to identify small molecule antagonists of the peroxisome proliferator-activated receptor delta (PPARd) signaling pathway (AID 743215; active = well fitted inhibition curve with a large enough effect in the signal ratio in the repeat runs, not every such curve was filed as active; the % refers to the signal ratio;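 note: cells stimulated with agonist L165041 at 300 nM final during compound exposure; series mostly up to about 62 µM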)
Procedure, shortened: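 Antagonist-mode beta-lactamase reporter screen: HEK293H cells with UAS-bla under PPARd control, stimulated by 300 nM L165041 (final) alongside test compound for 17 h at 37 C, then FRET fluorescence after 2 h substrate incubation.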

[5] = biological target: Bile acid receptor (Homo sapiens) (UniProt Q96RI1); assay: qHTS assay to identify small molecule antagonists of the farnesoid-X-receptor (FXR) signaling pathway (AID 743217; active = well fitted inhibition curve with a large enough effect in the signal ratio in the repeat runs, not every such curve was filed as active; the % refers to the signal ratio)
Chain of Bile acid receptor (Homo sapiens) (Q96RI1 whole entry, looked up): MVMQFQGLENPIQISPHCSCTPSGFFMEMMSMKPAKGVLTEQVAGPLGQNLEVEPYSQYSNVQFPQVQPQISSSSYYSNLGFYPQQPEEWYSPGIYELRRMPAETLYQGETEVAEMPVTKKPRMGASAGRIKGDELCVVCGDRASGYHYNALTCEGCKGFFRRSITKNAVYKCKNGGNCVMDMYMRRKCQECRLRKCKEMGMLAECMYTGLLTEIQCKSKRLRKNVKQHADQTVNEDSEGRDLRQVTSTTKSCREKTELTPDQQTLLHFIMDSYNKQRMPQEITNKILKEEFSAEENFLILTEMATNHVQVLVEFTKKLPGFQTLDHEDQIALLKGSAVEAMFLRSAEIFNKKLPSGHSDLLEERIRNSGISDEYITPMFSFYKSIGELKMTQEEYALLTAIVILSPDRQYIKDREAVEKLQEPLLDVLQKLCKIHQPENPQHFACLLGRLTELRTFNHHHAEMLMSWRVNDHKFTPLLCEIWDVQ
Procedure, shortened: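 Beta-lactamase reporter under UAS control in HEK 293T cells; compound exposure 16 h at 37 °C in the presence of chenodeoxycholic acid (50 uM final); signal from B/G FRET substrate after 2 h at room temperature.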

[6] = qHTS assay to identify small molecule agonists of the farnesoid-X-receptor (FXR) signaling pathway - cell viability counter screen (AID 743218); note: nearly all actives have a fitted effect of over 45% in size
Procedure, shortened: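 In GeneBLAzer FXR-UAS-bla HEK 293T cells, compounds act for 16 h at 37 C. Cell viability is then scored in the reporter wells by CellTiter-Glo, 30 min at RT, luminescence.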

[7] = biological target: Bile acid receptor (Homo sapiens) (UniProt Q96RI1); assay: qHTS assay to identify small molecule agonists of the farnesoid-X-receptor (FXR) signaling pathway (AID 743220; active = well fitted activation curve with a large enough effect in the signal ratio in the repeat runs, not every such curve was filed as active; the % refers to the signal ratio)
Procedure, shortened: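 Beta-lactamase reporter under UAS control in GeneBLAzer FXR HEK 293T cells (5000/well) measured with LiveBLAzer FRET substrate after 2 h at room temperature. Compound exposure lasted 16 h at 37C.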

[8] = qHTS assay to identify small molecule antagonists of the farnesoid-X-receptor (FXR) signaling pathway - cell viability counter screen (AID 743221; active = well fitted cell-killing curve with a large enough effect in the repeat runs, not every such curve was filed as active; note: nearly all actives have a fitted effect of over 50% in size)
Procedure, shortened: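 GeneBLAzer FXR-UAS-bla HEK 293T cells, compound plus chenodeoxycholic acid (50 uM final), 16 h at 37 C. CellTiter-Glo added to the same wells after the beta-lactamase read; luminescence read after 30 min at room temperature as viability.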

[9] = biological target: Vitamin D3 receptor (Homo sapiens) (UniProt P11473); assay: qHTS assay to identify small molecule agonists of the vitamin D receptor (VDR) signaling pathway (AID 743222; calls by dose curve)
Chain of Vitamin D3 receptor (Homo sapiens) (P11473 whole entry, looked up): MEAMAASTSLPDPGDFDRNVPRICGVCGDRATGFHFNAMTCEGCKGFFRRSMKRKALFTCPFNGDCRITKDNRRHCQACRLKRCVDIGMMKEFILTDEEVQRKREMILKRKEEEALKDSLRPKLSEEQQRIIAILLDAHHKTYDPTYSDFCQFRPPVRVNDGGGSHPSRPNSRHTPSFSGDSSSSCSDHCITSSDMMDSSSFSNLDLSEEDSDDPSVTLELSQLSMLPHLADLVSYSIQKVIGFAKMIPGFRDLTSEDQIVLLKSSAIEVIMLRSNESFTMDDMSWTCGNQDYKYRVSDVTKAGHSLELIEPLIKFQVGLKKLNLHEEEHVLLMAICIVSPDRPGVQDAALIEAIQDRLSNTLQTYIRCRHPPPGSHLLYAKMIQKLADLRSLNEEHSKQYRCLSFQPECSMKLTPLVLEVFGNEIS
Procedure, shortened: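 Agonist activity measured in VDR-bla reporter cells. Exposure 16 h, 37C, 5% CO2; detection by B/G FRET substrate, 2 h RT.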

[10] = biological target: Vitamin D3 receptor (Homo sapiens) (UniProt P11473); assay: qHTS assay to identify small molecule antagonists of the vitamin D receptor (VDR) signaling pathway (AID 743223; active = well fitted inhibition curve with a large enough effect in the signal ratio in the repeat runs, not every such curve was filed as active; the % refers to the signal ratio)
Procedure, shortened: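 VDR-bla cells were treated with compound plus 3 nM final 1alpha,25-dihydroxyvitamin D3 for 16 h at 37C. Beta-lactamase reporter read by B/G FRET substrate fluorescence after 2 h at room temperature. qHTS format.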
% is set by controls: 0 for no effect and ±100 for the full control effect.

CCOC(=O)C(C)Oc1ccc(Oc2nc3ccc(Cl)cc3o2)cc1 (stereo not given)
inactive: Potency [1] | Potency [2] | Potency [3] | Potency [4] | Potency [5] | Potency [6] | Potency [7] | Potency [8] | outcome [9]

CC(C)(C)C(=O)C(Oc1ccc(Cl)cc1)n1ccnc1 (stereo not given)
inactive: Potency [1] | Potency [2] | Potency [3] | Potency [4] | Potency [5] | Potency [6] | Potency [7] | Potency [8]

O=C(Nc1ccccc1)Nc1ccccc1
inactive: Potency [1] | Potency [2] | Potency [3] | Potency [4]

CC(C)(CCl)c1ccccc1
inactive: Potency [1] | Potency [2] | Potency [3] | Potency [4] | Potency [5] | Potency [6] | Potency [7] | Potency [8] | outcome [9] | outcome [10]

CO[C@H]1O[C@H](CO)[C@@H](O)[C@H](O)[C@H]1O
inactive: Potency [1] | Potency [2] | Potency [3] | Potency [4] | Potency [5] | Potency [6] | Potency [7] | Potency [8] | outcome [9] | outcome [10]

CC(C)OCC1CO1 (stereo not given)
inactive: Potency [1] | Potency [2] | Potency [3] | Potency [4] | Potency [5] | Potency [6] | Potency [7] | Potency [8] | outcome [10]

C=CC(C)(C)CC(=O)OC
inactive: Potency [1] | Potency [2] | Potency [3] | Potency [4] | Potency [5] | Potency [6] | Potency [7] | Potency [8] | outcome [10]

CC1=C(C=O)C(C)(C)CCC1
inactive: Potency [1] | Potency [2] | Potency [3] | Potency [4] | Potency [5] | Potency [6] | Potency [7] | Potency [8] | outcome [9]

CCCCC(=O)O[C@]1(C(=O)CO)CC[C@H]2[C@@H]3CCC4=CC(=O)CC[C@]4(C)[C@H]3[C@@H](O)C[C@@]21C
inactive: Potency [1] | Potency [2] | Potency [3] | Potency [4] | Potency [5] | Potency [6] | Potency [7] | Potency [8]

CC(CCO)CCc1ccccc1 (stereo not given)
inactive: Potency [1] | Potency [2] | Potency [3] | Potency [4] | Potency [5] | Potency [6] | Potency [7] | Potency [8] | outcome [9] | outcome [10]

CN(C(=O)C(Cl)Cl)c1ccc(OC(=O)c2ccco2)cc1
inactive: Potency [1] | Potency [2] | Potency [3] | Potency [4] | Potency [5] | Potency [6] | Potency [7] | Potency [8] | outcome [9]

CC(C)(O)c1ccccc1CC[C@@H](SCC1(CC(=O)O)CC1)c1cccc(/C=C/c2ccc3ccc(Cl)cc3n2)c1
inactive: Potency [1] | Potency [2] | Potency [3] | Potency [4] | Potency [5] | Potency [6] | Potency [7] | Potency [8] | outcome [9]

CCCCCCCCCOC(C)=O
inactive: Potency [1] | Potency [2] | Potency [3] | Potency [4] | Potency [5] | Potency [6] | Potency [7] | Potency [8] | outcome [10]

O=C1NCCN1
inactive: Potency [1] | Potency [2] | Potency [3] | Potency [4] | Potency [5] | Potency [6] | Potency [7] | Potency [8] | outcome [9] | outcome [10]

COC(=O)CC(=O)C(C)(C)C
inactive: Potency [1] | Potency [2] | Potency [3] | Potency [4] | Potency [5] | Potency [6] | Potency [7] | outcome [9] | outcome [10]

CCCC(=O)O[C@]1(C(=O)COC(=O)CC)CC[C@H]2[C@@H]3CCC4=CC(=O)CC[C@]4(C)[C@H]3[C@@H](O)C[C@@]21C
inactive: Potency [1] | Potency [2] | Potency [3] | Potency [4] | Potency [5] | Potency [7] | Potency [8] | outcome [9] | outcome [10]

CCC(C)=O
inactive: Potency [1] | Potency [2] | Potency [3] | Potency [4] | Potency [5] | Potency [6] | Potency [8] | outcome [10]

Cc1cnc(C)c(C)n1
inactive: Potency [1] | Potency [2] | Potency [3] | Potency [4] | Potency [6] | Potency [8] | outcome [9]

CCCOCCOCCO
inactive: Potency [1] | Potency [2] | Potency [3] | Potency [4] | Potency [6] | Potency [8]

CC1CC(O)CC(C)(C)C1 (stereo not given)
inactive: Potency [1] | Potency [2] | Potency [3] | Potency [4] | Potency [5] | Potency [8] | outcome [9] | outcome [10]

CC(C)CCCCCCOC(=O)CCCCC(=O)OCCCCCCC(C)C
inactive: Potency [1] | Potency [2] | Potency [3] | Potency [4] | Potency [5] | Potency [6] | Potency [7] | Potency [8] | outcome [10]

[O]=[Bi]
inactive: activity change, negative = cytotoxicity [1] 2.23% [at 5.95 µM] | activation [2] 2.74% [at 5.95 µM] | viability change, negative = cytotoxic [3] -12.9% [at 6.26 µM] | ratio activity, negative = inhibition [4] 3.78% [at 6.26 µM] | activity change, negative = inhibition [5] 6.5% [at 5.95 µM] | viability change, negative = cytotoxic [6] 7.08% [at 5.95 µM] | activation [7] 0.937% [at 5.95 µM] | activity change, negative = cytotoxicity [8] 2.95% [at 5.95 µM] | activity change, negative = inhibition [10] 5.58% [at 6.95 µM]

ON(Cc1ccccc1)Cc1ccccc1
inactive: Potency [1] | Potency [2] | Potency [3] | Potency [4] | Potency [6] | Potency [8] | outcome [9]

Cc1nc2ccccc2s1
inactive: Potency [1] | Potency [2] | Potency [3] | Potency [4] | Potency [6] | Potency [8] | outcome [9]

C=CCNc1nc(NCC=C)nc(N2CCN(C(c3ccc(F)cc3)c3ccc(F)cc3)CC2)n1
inactive: Potency [1] | Potency [2] | Potency [3] | Potency [4] | Potency [5] | Potency [7] | Potency [8] | outcome [9] | outcome [10]

COCC(O)CO (stereo not given)
inactive: Potency [1] | Potency [2] | Potency [3] | Potency [4] | Potency [6] | Potency [8]

CCn1cc(C(=O)O)c(=O)c2cc(F)c(N3CCNCC3)nc21
inactive: Potency [1] | Potency [2] | Potency [3] | Potency [4] | Potency [6] | Potency [8] | outcome [9] | outcome [10]
